According to PubChem BioAssay (EPA / NIEHS):
Activity calls are given as the source filed them. How the source made its calls: active means hit-call score of the fitted dose curve at least 0.9, where 1 is the maximum; inactive means score below 0.9.

Assays:
[1] = read-out: Thrombomodulin, THBD (gene 7056); test: BSK_CASM3C_Thrombomodulin: BioMAP Diversity Plus: CASM3C Assay for Thrombomodulin Biomarker Activity (AID 2283051); conditions: primary human coronary artery smooth muscle cells; actives raise or lower the signal;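 further: thrombomodulin protein level measured by ELISA 24 h after dosing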
[2] = read-out: Tissue Factor, F3 (gene 2152); test: BSK_CASM3C_TissueFactor: BioMAP Diversity Plus: CASM3C Assay for Tissue Factor Biomarker Activity (AID 2283052); conditions: primary human coronary artery smooth muscle cells; actives raise or lower the signal;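 further: cell surface tissue factor protein level read by ELISA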
[3] = read-out: Urokinase-type plasminogen activator receptor (uPAR), PLAUR (gene 5329); test: BSK_CASM3C_uPAR: BioMAP Diversity Plus: CASM3C Assay for Urokinase-type plasminogen activator receptor (uPAR) Biomarker Activity (AID 2283054); conditions: primary human coronary artery smooth muscle cells; actives raise or lower the signal;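 further: cell-surface uPAR protein level quantified by ELISA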
[4] = read-out: Vascular cell adhesion molecule 1 (VCAM1), VCAM1 (gene 7412); test: BSK_CASM3C_VCAM1: BioMAP Diversity Plus: CASM3C Assay for Vascular cell adhesion molecule 1 (VCAM1) Biomarker Activity (AID 2283055); conditions: primary human coronary artery smooth muscle cells; actives raise or lower the signal;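 further: VCAM-1 protein level quantified by ELISA on the cells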
[5] = read-out: Collagen III, COL3A1 (gene 1281); test: BSK_hDFCGF_CollagenIII: BioMAP Diversity Plus: hDFCGF Assay for Collagen III Biomarker Activity (AID 2283056); conditions: primary human foreskin fibroblasts; actives raise or lower the signal
Procedure, shortened: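 ELISA readout of Collagen III in human dermal (foreskin) fibroblasts, taken 24 h post-treatment. Gain or loss relative to DMSO vehicle fitted in both directions.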

[6] = read-out: Epidermal growth factor receptor (EGFR), EGFR (gene 1956); test: BSK_hDFCGF_EGFR: BioMAP Diversity Plus: hDFCGF Assay for Epidermal growth factor receptor (EGFR) Biomarker Activity (AID 2283057); conditions: primary human foreskin fibroblasts; actives raise or lower the signal
Procedure, shortened: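 Primary human foreskin fibroblasts (hDFCGF system), sampled 24 h after dosing; EGFR quantified by ELISA. Bidirectional fit relative to DMSO baseline; SRB total-protein staining in parallel cultures for cytotoxicity.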

[7] = read-out: Interleukin-8 (IL8), CXCL8 (gene 3576); test: BSK_hDFCGF_IL8: BioMAP Diversity Plus: hDFCGF Assay for Interleukin-8 (IL8) Biomarker Activity (AID 2283058); conditions: primary human foreskin fibroblasts; actives raise or lower the signal
Procedure, shortened: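 IL-8 levels read by ELISA at 24 hours after dosing human skin fibroblast cultures. Parallel SRB staining assessed overt cytotoxicity, and gain or loss of signal was fitted against DMSO control.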

[8] = BSK_hDFCGF_Proliferation: Cell Proliferation Assessment in the BioMAP Diversity Plus: hDFCGF Assay (AID 2283059); conditions: primary human foreskin fibroblasts;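 further: curves fitted for both rise and fall of signal versus DMSO baseline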
Procedure, shortened: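 Primary human foreskin fibroblasts, sub-confluent; […]; 10% TCA fix, 0.1% SRB stain, A560 total protein. Gain/loss fitted bidirectionally vs DMSO control.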

[9] = read-out: Macrophage colony-stimulating factor (MCSF), CSF1 (gene 1435); test: BSK_hDFCGF_MCSF: BioMAP Diversity Plus: hDFCGF Assay for Macrophage colony-stimulating factor (MCSF) Biomarker Activity (AID 2283060); conditions: primary human foreskin fibroblasts; actives raise or lower the signal
Procedure, shortened: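 M-CSF levels read by ELISA at 24 h post-dosing in human skin fibroblasts. Parallel cultures stained with SRB assessed cytotoxicity at the same time point; response fitted in both directions against the DMSO baseline.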

[10] = BSK_hDFCGF_SRB: Viability Assessment in the BioMAP Diversity Plus: hDFCGF Assay (AID 2283061); conditions: primary human foreskin fibroblasts;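 further: cells exposed to compound for 24 h before the read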
Procedure, shortened: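 Viability was read as total protein: after 10% TCA fixation, wells were stained with 0.1% sulforhodamine B and read at 560 nm. Primary human foreskin fibroblasts were dosed for 24 h, with bidirectional fitting versus DMSO.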

[11] = read-out: TIMP metallopeptidase inhibitor 1 (TIMP1), TIMP1 (gene 7076); test: BSK_hDFCGF_TIMP1: BioMAP Diversity Plus: hDFCGF Assay for TIMP metallopeptidase inhibitor 1 (TIMP1) Biomarker Activity (AID 2283062); conditions: primary human foreskin fibroblasts; actives raise or lower the signal
Procedure, shortened: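 TIMP-1 measured by ELISA 24 h after chemical dosing of primary human skin fibroblasts, with gain or loss fitted relative to DMSO. Parallel SRB staining (560 nm) monitored overt cytotoxicity.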

[12] = read-out: Monokine induced gamma interferon (MIG), CXCL9 (gene 4283); test: BSK_hDFCGF_MIG: BioMAP Diversity Plus: hDFCGF Assay for Monokine induced gamma interferon (MIG) Biomarker Activity (AID 2283063); conditions: primary human foreskin fibroblasts; actives raise or lower the signal
Procedure, shortened: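 Human primary foreskin fibroblasts in the hDFCGF system, exposed to test chemical for 24 h; MIG measured by ELISA. Bidirectional curve fitting against DMSO negative control as activity baseline.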

[13] = read-out: Matrix Metallopeptidase 1 (MMP1), MMP1 (gene 4312); test: BSK_hDFCGF_MMP1: BioMAP Diversity Plus: hDFCGF Assay for Matrix Metallopeptidase 1 (MMP1) Biomarker Activity (AID 2283064); conditions: primary human foreskin fibroblasts; actives raise or lower the signal
Procedure, shortened: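 hDFCGF primary fibroblasts (human foreskin); chemical added; 24 h; MMP1 by ELISA; bidirectional fit vs DMSO.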

[14] = read-out: Plasminogen activator inhibitor-1 (PAI1), SERPINE1 (gene 5054); test: BSK_hDFCGF_PAI1: BioMAP Diversity Plus: hDFCGF Assay for Plasminogen activator inhibitor-1 (PAI1) Biomarker Activity (AID 2283066); conditions: primary human foreskin fibroblasts; actives raise or lower the signal
Procedure, shortened: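 Human foreskin fibroblast primary cells, 24 h chemical exposure; PAI-1 measured by ELISA. Bidirectional fitting relative to DMSO; parallel cultures stained with SRB for total protein to flag overt cytotoxicity.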

[15] = read-out: Intercellular Adhesion Molecule 1 (ICAM1), ICAM1 (gene 3383); test: BSK_KF3CT_ICAM1: BioMAP Diversity Plus: KF3CT Assay for Intercellular Adhesion Molecule 1 (ICAM1) Biomarker Activity (AID 2283067); conditions: primary human keratinocytes with fibroblasts; actives raise or lower the signal
Procedure, shortened: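 Cell-surface ICAM-1 was measured by ELISA 24 h after dosing primary human skin keratinocytes co-cultured with fibroblasts. Parallel SRB staining tracked overt cytotoxicity. Gain or loss of signal was fitted relative to DMSO.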

[16] = BSK_KF3CT_SRB: Viability Assessment in the BioMAP Diversity Plus: KF3CT Assay (AID 2283069); conditions: primary human keratinocytes with fibroblasts;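 further: total protein by sulforhodamine B staining as a cytotoxicity measure; read 24 h after compound addition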
Procedure, shortened: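 Keratinocytes co-cultured with foreskin fibroblasts (human primary); chemical added, 24 h; fix 10% TCA, stain 0.1% SRB, A560. Bidirectional fit vs DMSO.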

[17] = read-out: Interleukin-1 alpha (IL1a), IL1A (gene 3552); test: BSK_KF3CT_IL1a: BioMAP Diversity Plus: KF3CT Assay for Interleukin-1 alpha (IL1a) Biomarker Activity (AID 2283070); conditions: primary human keratinocytes with fibroblasts; actives raise or lower the signal
Procedure, shortened: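 Chemicals were dosed onto co-cultured human keratinocytes and foreskin fibroblasts, IL-1a was quantified by ELISA at 24 h, and activity was fitted in both directions relative to DMSO controls.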

[18] = read-out: Vascular cell adhesion molecule 1 (VCAM1), VCAM1 (gene 7412); test: BSK_hDFCGF_VCAM1: BioMAP Diversity Plus: hDFCGF Assay for Vascular cell adhesion molecule 1 (VCAM1) Biomarker Activity (AID 2283065); conditions: primary human foreskin fibroblasts; actives raise or lower the signal;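 on AC50: VCAM-1 protein level quantified by ELISA after 24 h chemical exposure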
Procedure, shortened: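 ELISA readout of VCAM-1 on human dermal fibroblast primary cultures, 24 h after chemical exposure. Gain or loss of signal fitted in both directions against DMSO baseline.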

[19] = read-out: Interferon-gamma inducible Protein 10 (IP10), CXCL10 (gene 3627); test: BSK_KF3CT_IP10: BioMAP Diversity Plus: KF3CT Assay for Interferon-gamma inducible Protein 10 (IP10) Biomarker Activity (AID 2283068); conditions: primary human keratinocytes with fibroblasts; actives raise or lower the signal
Procedure, shortened: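 In a primary skin co-culture of keratinocytes and fibroblasts, IP-10 is quantified by ELISA at 24 h after dosing. SRB staining of parallel wells monitors overt toxicity. Curves are fitted both directions against DMSO.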

Measured: AC50

CC1=C(C(=O)Nc2ccccc2)SCCO1
not listed: [18] | [19]
inactive: all other assays above

COC(=O)C=C(C)OP(=O)(OC)OC
active: [9] 0.157 µM | [11] 0.273 µM
not listed: [19]
inactive: all other assays above

CC(C)C1(C)N=C(c2nc3ccccc3cc2C(=O)O)NC1=O (stereo not drawn)
not listed: [18] | [19]
inactive: all other assays above

CC1COC(Cn2cncn2)(c2ccc(Oc3ccc(Cl)cc3)cc2Cl)O1 (stereo not drawn)
inactive: [2] | [3] | [4]
active: [1] 16.1 µM | [5] 28.1 µM | [6] 8.04 µM | [7] 34.5 µM | [8] 25 µM | [9] 32.2 µM | [10] 32.5 µM | [11] 30.4 µM | [12] 31.1 µM | [13] 33.8 µM | [18] 30.8 µM | [14] 32.1 µM | [15] 38.2 µM | [16] 33.7 µM | [17] 38 µM

COc1ccc(C(c2ccc(OC)cc2)C(Cl)(Cl)Cl)cc1
active: [1] 13.1 µM | [8] 6.21 µM | [9] 9.16 µM | [10] 11 µM | [13] 5.09 µM | [14] 14.7 µM | [16] 8.76 µM | [17] 7.74 µM
not listed: [18]
inactive: all other assays above

CON(C)C(=O)Nc1ccc(Cl)c(Cl)c1
not listed: [18]
inactive: all other assays above

CCOC(=O)CC(SP(=S)(OC)OC)C(=O)OCC (stereo not drawn)
not listed: [18] | [19]
inactive: all other assays above
